Counter-ions that a name gives are not always drawn. ± gives the standard deviation of the averaged measurements.
How the values were obtained:
Experiment in all cases: growth (OD600 after 10 h); higher = more growth (less inhibition)
[1] = test system: E. coli TESEC Alr+ wild-type control; settings: compound 0.1 mM; raw OD600 reference: median of DMSO wells 0.241, cell-free background 0.041
Procedure: (§1)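 TESEC Mtb Alr E. coli, or the Alr+ wild-type control, in 384-well plates with Prestwick library compounds at 0.1 mM and 1% DMSO, across arabinose induction levels of 1E3 to 1E7 nM. Growth is read as OD600 after 10 h at 37 °C in triplicate biological replicates.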

E. coli TESEC Mtb Alr [2] = settings: compound 0.1 mM
Procedure: as §1

E. coli TESEC Mtb Asd = settings: compound 0.1 mM
Procedure: (§2)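 TESEC E. coli strains in which the native enzyme is deleted and replaced by arabinose-inducible Mtb Asd, DapB, CysH or TrpD, each grown in its selective medium. Strains were screened against the Prestwick library at 0.1 mM and 1% DMSO in 384-well format at low and high arabinose induction. Growth is read as OD600 after 10 h in triplicate.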

E. coli TESEC Mtb DapB = settings: compound 0.1 mM
Procedure: as §2

[3] = test system: E. coli TESEC Alr+ wild-type control; settings: compound 0.1 mM; raw OD600 reference: median of DMSO wells 0.49, cell-free background 0.052
Procedure: (§3)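 TESEC Mtb Alr E. coli (ΔaraC ΔtolC ΔentC Δalr ΔdadX, arabinose-inducible Mtb Alr) or the Alr+ wild-type control strain, grown in defined M9-fructose medium without D-alanine in 96-well plates with Prestwick library compounds at 0.1 mM and 1% DMSO. Low Alr induction is 0.1 µM arabinose and high induction is 10 mM arabinose.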

E. coli TESEC Mtb Alr [4] = settings: compound 0.1 mM; remark: listed apart in the source
Procedure: as §3

[5] = arabinose 1000 nM, raw OD600 reference: median of DMSO wells 0.294, cell-free background 0.041
[6] = arabinose 10000 nM, raw OD600 reference: median of DMSO wells 0.264, cell-free background 0.041
[7] = arabinose 100000 nM, raw OD600 reference: median of DMSO wells 0.201, cell-free background 0.041
[8] = arabinose 1000000 nM, raw OD600 reference: median of DMSO wells 0.193, cell-free background 0.041
[9] = arabinose 10000000 nM, raw OD600 reference: median of DMSO wells 0.146, cell-free background 0.041
[10] = arabinose induction (level): High, raw OD600 reference: median of DMSO wells 0.331, cell-free background 0.041
[11] = arabinose induction (level): Low, raw OD600 reference: median of DMSO wells 0.417, cell-free background 0.041
[12] = arabinose induction (level): High, raw OD600 reference: median of DMSO wells […], cell-free background 0.041
[13] = arabinose induction (level): Low, raw OD600 reference: median of DMSO wells 0.227, cell-free background 0.041
[14] = arabinose 100 nM, raw OD600 reference: median of DMSO wells 0.413, cell-free background 0.052
[15] = arabinose 10000000 nM, raw OD600 reference: median of DMSO wells […], cell-free background 0.052

| Compound | growth [1] | growth (E. coli TESEC Mtb Alr [2]; [5]) | growth (E. coli TESEC Mtb Alr [2]; [6]) | growth (E. coli TESEC Mtb Alr [2]; [7]) | growth (E. coli TESEC Mtb Alr [2]; [8]) | growth (E. coli TESEC Mtb Alr [2]; [9]) | growth (E. coli TESEC Mtb Asd; [10]) | growth (E. coli TESEC Mtb Asd; [11]) | growth (E. coli TESEC Mtb DapB; [12]) | growth (E. coli TESEC Mtb DapB; [13]) | growth [3] | growth (E. coli TESEC Mtb Alr [4]; [14]) | growth (E. coli TESEC Mtb Alr [4]; [15]) |
| --- | --- | --- | --- | --- | --- | --- | --- | --- | --- | --- | --- | --- | --- |
| C=CCC1(CC(C)C)C(=O)NC(=O)NC1=O [Butalbital] | 0.2428 ± 0.002 | 0.282 ± 0.011 | 0.276 ± 0.0052 | 0.198 ± 0.012 | 0.211 ± 0.0091 | 0.149 ± 0.0019 | 0.407 ± 0.1 | 0.3 ± 0.074 | 0.218 ± 0.021 | 0.24 ± 0.015 | 0.516 ± 0.029 | 0.395 ± 0.0067 | 0.37 ± 0.0073 |
| NCCc1c[nH]c2ccc(O)cc12 [Serotonin hydrochloride] | 0.231 ± 0.013 | 0.297 ± 0.011 | 0.269 ± 0.0069 | 0.198 ± 0.036 | 0.201 ± 0.0049 | 0.145 ± 0.0029 | 0.361 ± 0.022 | 0.405 ± 0.091 | 0.209 ± 0.011 | 0.237 ± 0.0078 |  | 0.407 ± 0.02 | 0.338 ± 0.054 |
| CC[C@@]1(O)C(=O)OCc2c1cc1n(c2=O)Cc2cc3ccccc3nc2-1 [Camptothecine (S,+)] | 0.2398 ± 0.0022 | 0.28 ± 0.012 | 0.267 ± 0.0074 | 0.192 ± 0.016 | 0.184 ± 0.0026 | 0.141 ± 0.0034 | 0.292 ± 0.075 | 0.43 ± 0.046 | 0.199 ± 0.01 | 0.228 ± 0.039 |  | 0.465 ± 0.052 | 0.434 ± 0.031 |
| Oc1cc(Cl)ccc1Oc1ccc(Cl)cc1Cl [Triclosan] | 0.0414 ± 0.0012 | 0.0413 ± 0.0016 | 0.04137 ± 0.00025 | 0.04127 ± 0.00015 | 0.0423 ± 0.0022 | 0.04107 ± 0.00021 | 0.0494 ± 0.0062 | 0.04643 ± 0.00015 | 0.0466 ± 0.0004 | 0.0475 ± 0.0016 | 0.0516 ± 0.0015 | 0.052 ± 0.0048 | 0.054 ± 0.001 |
| c1ccc2nc(N3CCNCC3)ccc2c1 [Quipazine dimaleate salt] | 0.232 ± 0.008 | 0.298 ± 0.016 | 0.25 ± 0.0049 | 0.212 ± 0.04 | 0.177 ± 0.0045 | 0.148 ± 0.0043 | 0.223 ± 0.013 | 0.257 ± 0.015 | 0.215 ± 0.019 | 0.216 ± 0.012 | 0.47 ± 0.0099 | 0.402 ± 0.0069 | 0.371 ± 0.02 |
| C[N+]1(C)CCCC(OC(=O)C(O)(c2ccccc2)c2ccccc2)C1 (stereo not given) [Mepenzolate bromide] | 0.235 ± 0.006 | 0.307 ± 0.016 | 0.258 ± 0.0015 | 0.203 ± 0.022 | 0.179 ± 0.0065 | 0.137 ± 0.0056 | 0.307 ± 0.038 | 0.461 ± 0.02 | 0.188 ± 0.0063 | 0.226 ± 0.009 |  | 0.405 ± 0.0053 | 0.345 ± 0.014 |
| C[C@]12CC[C@@H](O)C[C@H]1CC[C@@H]1[C@@H]2CC[C@]2(C)C(=O)CC[C@@H]12 [3-alpha-Hydroxy-5-beta-androstan-17-one] | 0.129 ± 0.0054 | 0.135 ± 0.0032 | 0.114 ± 0.0066 | 0.131 ± 0.015 | 0.0604 ± 0.00044 | 0.0824 ± 0.00098 | 0.118 ± 0.0061 | 0.171 ± 0.018 | 0.122 ± 0.0084 | 0.135 ± 0.013 | 0.262 ± 0.011 | 0.354 ± 0.027 | 0.0844 ± 0.0097 |
| C[CH2][Hg][S]c1ccccc1C(=O)[O-].[Na+] [Thimerosal] | 0.0433 ± 0.0046 | 0.162 ± 0.018 | 0.117 ± 0.01 | 0.0992 ± 0.0084 | 0.04637 ± 0.00025 | 0.0615 ± 0.0003 | 0.0491 ± 0.0015 | 0.0488 ± 0.0015 | 0.207 ± 0.019 | 0.214 ± 0.014 |  | 0.355 ± 0.036 | 0.0589 ± 0.0027 |
| N[C@@H]1C[C@H]1c1ccccc1 [Tranylcypromine hydrochloride] | 0.241 ± 0.013 | 0.285 ± 0.018 | 0.28 ± 0.0083 | 0.203 ± 0.02 | 0.19 ± 0.0048 | 0.141 ± 0.0022 | 0.354 ± 0.034 | 0.388 ± 0.012 | 0.183 ± 0.0098 | 0.23 ± 0.012 | 0.529 ± 0.055 | 0.411 ± 0.011 | 0.371 ± 0.024 |
| C[N+]12CCC(CC1)C(OC(=O)C(O)(c1ccccc1)c1ccccc1)C2 (stereo not given) [Clidinium bromide] | 0.239 ± 0.0044 | 0.326 ± 0.011 | 0.273 ± 0.0033 | 0.175 ± 0.03 | 0.187 ± 0.01 | 0.132 ± 0.0086 | 0.288 ± 0.035 | 0.453 ± 0.034 | 0.169 ± 0.01 | 0.201 ± 0.0094 |  | 0.406 ± 0.015 | 0.353 ± 0.019 |
| CC(C)c1cccc(C(C)C)c1O [Propofol] | 0.245 ± 0.0043 | 0.309 ± 0.017 | 0.255 ± 0.0092 | 0.202 ± 0.0052 | 0.175 ± 0.0063 | 0.144 ± 0.0055 | 0.441 ± 0.024 | 0.439 ± 0.03 | 0.212 ± 0.011 | 0.236 ± 0.028 |  | 0.389 ± 0.01 | 0.328 ± 0.0056 |
| COc1ccc(Cc2nccc3cc(OC)c(OC)cc23)cc1OC [Papaverine hydrochloride] | 0.153 ± 0.0032 | 0.199 ± 0.0045 | 0.215 ± 0.0047 | 0.141 ± 0.0019 | 0.087 ± 0.0015 | 0.133 ± 0.0021 | 0.133 ± 0.013 | 0.262 ± 0.035 | 0.148 ± 0.0024 | 0.161 ± 0.0073 |  | 0.397 ± 0.0098 | 0.22 ± 0.0059 |
| CC(=O)NC1CCSC1=O (racemic) [N-Acetyl-DL-homocysteine Thiolactone] | 0.253 ± 0.013 | 0.312 ± 0.021 | 0.2598 ± 0.0021 | 0.222 ± 0.031 | 0.185 ± 0.005 | 0.144 ± 0.0094 | 0.29 ± 0.041 | 0.451 ± 0.01 | 0.226 ± 0.0088 | 0.242 ± 0.019 |  | 0.402 ± 0.0097 | 0.35 ± 0.02 |
| C[N+]1([O-])[C@@H]2C[C@@H](OC(=O)[C@H](CO)c3ccccc3)C[C@H]1[C@@H]1O[C@@H]12 (stereo not given in full) [Scopolamin-N-oxide hydrobromide] | 0.262 ± 0.013 | 0.3 ± 0.013 | 0.28 ± 0.0081 | 0.24 ± 0.027 | 0.19 ± 0.0068 | 0.165 ± 0.0072 | 0.334 ± 0.068 | 0.408 ± 0.035 | 0.221 ± 0.012 | 0.257 ± 0.025 | 0.472 ± 0.045 | 0.411 ± 0.021 | 0.347 ± 0.018 |
| CC(=O)[C@H]1CC[C@H]2[C@@H]3CC[C@H]4C[C@H](O)CC[C@]4(C)[C@H]3C(=O)C[C@]12C [Alfaxalone] | 0.1302 ± 0.0013 | 0.162 ± 0.0069 | 0.21 ± 0.0045 | 0.108 ± 0.0044 | 0.101 ± 0.0035 | 0.0965 ± 0.0034 | 0.161 ± 0.045 | 0.275 ± 0.038 | 0.155 ± 0.031 | 0.203 ± 0.028 | 0.3925 ± 0.0021 | 0.3696 ± 0.00096 | 0.192 ± 0.015 |
| CN(C)C(=O)Oc1cccc([N+](C)(C)C)c1 [Neostigmine bromide] | 0.256 ± 0.0033 | 0.316 ± 0.0053 | 0.273 ± 0.0057 | 0.225 ± 0.033 | 0.19 ± 0.0043 | 0.168 ± 0.0075 | 0.222 ± 0.028 | 0.331 ± 0.14 | 0.204 ± 0.0094 | 0.232 ± 0.064 | 0.563 ± 0.068 | 0.404 ± 0.012 | 0.339 ± 0.011 |
